In the supplement of paper PMC10412459:

Test system: K562 SF3B1 K700E vs K562 SF3B1 WT
Test: surviving fraction ratio K562 SF3B1 K700E / K562 SF3B1 WT (each relative to DMSO); higher = less selective killing of SF3B1 K700E cells
Conditions: 5 days
In short: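 In 384-well plates holding 250 cells per well, isogenic K562 cells bearing an engineered mutant allele and matched wild-type cells received compounds from an in-house 80-compound library 24 h after seeding. Doses were 0.5, 1, 5, 10, 50, 100, 500 and 1,000 nM, with 5 d of continuous culture. Surviving fractions were taken from CellTiter-Glo readings and normalised to DMSO. The value reported is the mutant-over-wild-type ratio of these fractions.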

Row | Structure (SMILES) | surviving fraction ratio K562 SF3B1 K700E / K562 SF3B1 WT (0.2nM) | surviving fraction ratio K562 SF3B1 K700E / K562 SF3B1 WT (0.4nM) | surviving fraction ratio K562 SF3B1 K700E / K562 SF3B1 WT (2nM) | surviving fraction ratio K562 SF3B1 K700E / K562 SF3B1 WT (4nM) | surviving fraction ratio K562 SF3B1 K700E / K562 SF3B1 WT (20nM) | surviving fraction ratio K562 SF3B1 K700E / K562 SF3B1 WT (40nM) | surviving fraction ratio K562 SF3B1 K700E / K562 SF3B1 WT (200nM) | surviving fraction ratio K562 SF3B1 K700E / K562 SF3B1 WT (400nM) | surviving fraction ratio K562 SF3B1 K700E / K562 SF3B1 WT (0.5nM) | surviving fraction ratio K562 SF3B1 K700E / K562 SF3B1 WT (1nM) | surviving fraction ratio K562 SF3B1 K700E / K562 SF3B1 WT (5nM) | surviving fraction ratio K562 SF3B1 K700E / K562 SF3B1 WT (10nM) | surviving fraction ratio K562 SF3B1 K700E / K562 SF3B1 WT (50nM) | surviving fraction ratio K562 SF3B1 K700E / K562 SF3B1 WT (100nM) | surviving fraction ratio K562 SF3B1 K700E / K562 SF3B1 WT (500nM) | surviving fraction ratio K562 SF3B1 K700E / K562 SF3B1 WT (1000nM)
1 | O=C1NC(=NCc2cccs2)S/C1=C\c1ccc2ncccc2c1 | 0.909 | 0.855 | 0.878 | 0.842 | 1.02 | 0.921 | 0.844 | 0.909 | – | – | – | – | – | – | – | –
2 | COc1cc2nccc(Oc3ccc(NC(=O)C4(C(=O)Nc5ccc(F)cc5)CC4)cc3)c2cc1OC [Cabozantinib] | – | – | – | – | – | – | – | – | 0.718 | 0.805 | 0.831 | 0.71 | 0.733 | 0.704 | 0.503 | 0.686
3 | CCN(CC)CCCCNc1ncc2cc(-c3cc(OC)cc(OC)c3)c(NC(=O)NC(C)(C)C)nc2n1 | – | – | – | – | – | – | – | – | 1.15 | 1.03 | 0.942 | 0.926 | 0.901 | 1.09 | 0.957 | 0.89
4 | Oc1nc(-c2ccc(C(F)(F)F)cc2)nc2c1CSCC2 | – | – | – | – | – | – | – | – | 1.15 | 0.906 | 0.867 | 0.822 | 1.35 | 1.11 | 1.15 | 0.958
5 | CCN(CC)CCNC(=O)c1c(C)[nH]c(/C=C2\C(=O)Nc3ccc(F)cc32)c1C [sunitinib] | – | – | – | – | – | – | – | – | 1.09 | 1.08 | 0.928 | 1.33 | 0.86 | 1.2 | 0.73 | 0.857
6 | C=CCNC1=C2C[C@@H](C)C[C@H](OC)[C@H](O)[C@@H](C)/C=C(\C)[C@H](OC(N)=O)[C@@H](OC)/C=C\C=C(/C)C(=O)NC(=CC1=O)C2=O | – | – | – | – | – | – | – | – | 1.01 | 0.993 | 0.811 | 0.776 | 0.41 | 1.81 | 1.31 | 1.24
